In the library only some 1.9% were active in any assay of this set; here they are far more common.
IEC-6 tox-1 – IEC-6 cytotoxicity, counter-screen for KLF5 inhibitors; AID 1825; luminescence viability; actives 0.78% (n = 290,000); inhibition, % at 5 µM
BaF3 tox – parental Ba/F3 viability inhibition as JAK2V617F counter-screen; CellTiter-Glo ATP luminescence; inhibition, % at 5.6 µM; actives 1.1% (n = 220,000); AID 1486;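 active = inhibition above a per-campaign cutoff, the mean inhibition of all tested compounds plus 3 SD, cut at about 27% in these data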
KLF5 inhibitor – kruppel-like factor 5 inhibition | DLD-1 KLF5 promoter-luciferase reporter, luminescence | actives 0.23% (n = 290,000) | inhibition, % at 5 µM;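 active = inhibition above a per-plate limit of that plate's mean compound inhibition plus 3 SD, cut at about 60% in these data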;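 also: higher means less KLF5 promoter-driven luciferase light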
APP transl inh – APP translation inhibition; SH-SY5Y APP 5'UTR-luciferase reporter, luminescence; inhibition, % at 2 µM; actives 0.82% (n = 190,000);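 active = inhibition above a set limit, derived from the sample mean plus 3 SD, cut at about 45% in these data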
Ba/F3 V617F tox – reduce viability of Ba/F3 cells dependent on JAK2V617F; actives 1.1% (n = 220,000); inhibition, % at 5.6 µM; Ba/F3 EpoR-JAK2V617F viability, ATP luminescence; AID 1446;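 active = inhibition above the campaign mean plus 3 SD over all tested compounds, cut at about 24% in these data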;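 also: cytokine-independent growth of Ba/F3 cells driven by EpoR plus mutant JAK2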
KLF5 confirm – KLF5 inhibition, confirmation assay | shares compounds with KLF5 inhibitor | DLD-1 KLF5 promoter firefly luciferase reporter, luminescence | inhibition, % at 4 µM | actives 79% (n = 610) | AID 1834;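 active = inhibition above a set limit taken from the earlier primary screen, cut at about 63% in these data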
IEC-6 tox-2 – rat IEC-6 cytotoxicity, KLF5 inhibitor counter-screen; shares compounds with KLF5 inhibitor; IEC-6 rat intestinal cells, viability luminescence; inhibition, % at 4 µM; actives 56% (n = 610); in the data active = inhibition above about 23%;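 also: cells exposed to compounds for 48 hours before viability read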
IEC-6 cytotox cf – confirmation of cytotoxic compounds in rat IEC-6 intestinal epithelial cells; IEC-6 rat intestinal epithelial viability, luminescence; actives 63% (n = 1,900); AID 1907; inhibition, % at 5 µM; shares compounds with IEC-6 tox-1
Large screens that a line does not name were inactive (follow-up assays come after a bar, where shown). Rule as the data show it, unless noted: active = inhibition above about 22%; inactive = the rest.

Cc1cc(C)c(S(=O)(=O)Nc2ccc3c(c2)CCC3)c(C)c1	none
COc1cc(NC(=O)CN(C)S(=O)(=O)c2ccc(-c3ccc(=O)[nH]n3)s2)cc(OC)c1	none (no result: BaF3 tox, APP transl inh, Ba/F3 V617F tox)
CC/C(=N/OC(=O)c1cccc(C)c1)C(=O)c1cccs1	none
Cn1ncc(Br)c1C(=O)Nc1c(F)c(F)cc(F)c1F	none
O=C(CSc1nc(O)cc(=O)[nH]1)N1CCCc2ccccc21	none
COc1ccc(N/N=C/c2c(C(=O)O)ccc3ccccc23)cc1	IEC-6 tox-1 41.4, BaF3 tox 40.0, KLF5 inhibitor 72.8, Ba/F3 V617F tox 35.1 (no result: APP transl inh) | KLF5 confirm 91.5 | IEC-6 tox-2 inactive | IEC-6 cytotox cf 35.8
O=C(c1cc(-c2ccncc2)nc2c(Cl)cccc12)N1CCN(c2ccccc2F)CC1	IEC-6 tox-1 67, KLF5 inhibitor 66 (no result: BaF3 tox, APP transl inh, Ba/F3 V617F tox) | KLF5 confirm 65 | IEC-6 tox-2 47 | IEC-6 cytotox cf 54
CCCc1cc(C(=O)N/N=C/c2ccc(CC)s2)c2ccccc2n1	none
CCN(CC(=O)Nc1c(F)cccc1F)C(=O)C1CCCN(C(=O)c2ccc(Cl)cc2)C1 (stereo unspecified)	none (no result: BaF3 tox, APP transl inh, Ba/F3 V617F tox)
O=C(CSc1nnc(-c2ccccc2)o1)Nc1ccccc1F	IEC-6 tox-1 29, BaF3 tox 32, KLF5 inhibitor 72, Ba/F3 V617F tox 26 | KLF5 confirm inactive | IEC-6 tox-2 inactive | IEC-6 cytotox cf inactive
CCOc1ccc(Nc2nc(N(C)c3ccccc3)nc(N)c2[N+](=O)[O-])cc1	none (no result: BaF3 tox, APP transl inh, Ba/F3 V617F tox)
N#CC1=C2SCC(O)(c3ccccc3)N2C(=O)CC1c1cccs1 (stereo unspecified)	IEC-6 tox-1 82, BaF3 tox 75, KLF5 inhibitor 72, APP transl inh 91, Ba/F3 V617F tox 74 | KLF5 confirm 74 | IEC-6 tox-2 62 | IEC-6 cytotox cf 56
COc1cc2c(c(OC)c1OC)-c1ccc(N(C)CC(OC)OC)c(=O)cc1[C@@H](NC(C)=O)CC2	IEC-6 tox-1 92, KLF5 inhibitor 86 (no result: BaF3 tox, APP transl inh, Ba/F3 V617F tox) | KLF5 confirm 86 | IEC-6 tox-2 61 | IEC-6 cytotox cf 66
CCN(CC)c1ccc(/C=N/NC(=O)c2ccco2)c(O)c1	none (no result: APP transl inh)
O=C(c1cc([N+](=O)[O-])ccc1N1CCOCC1)N1CCN(c2ccccc2)CC1	IEC-6 tox-1 90, KLF5 inhibitor 82 (no result: BaF3 tox, APP transl inh, Ba/F3 V617F tox) | KLF5 confirm 90 | IEC-6 tox-2 73 | IEC-6 cytotox cf 62
CCCC(=O)NC(c1ccc(C(C)C)cc1)c1ccc2cccnc2c1O (stereo unspecified)	IEC-6 tox-1 24, KLF5 inhibitor 69 (no result: BaF3 tox, APP transl inh, Ba/F3 V617F tox) | KLF5 confirm 84 | IEC-6 tox-2 71 | IEC-6 cytotox cf 73
CNc1cc(-n2nc(C)cc2-c2ccccc2)ncn1	none
COc1ccc(NC(=O)/C(Cl)=C(/Cl)S(=O)Cc2ccccc2Cl)cn1 (stereo unspecified)	IEC-6 tox-1 102.3, BaF3 tox 103.5, KLF5 inhibitor 106.9, APP transl inh 94.2, Ba/F3 V617F tox 101.5 | KLF5 confirm 110.5 | IEC-6 tox-2 62.8 | IEC-6 cytotox cf 85.7
CCCCC(Sc1nc(N)c(NC(=O)c2ccco2)c(=O)[nH]1)C(=O)O (stereo unspecified)	none (no result: BaF3 tox, APP transl inh, Ba/F3 V617F tox)
CC(=O)c1cccc(Nc2c3c(nc4ccccc24)CCC3)c1	IEC-6 tox-1 75, KLF5 inhibitor 65 (no result: BaF3 tox, APP transl inh, Ba/F3 V617F tox) | KLF5 confirm 102 | IEC-6 tox-2 51 | IEC-6 cytotox cf 51
N#Cc1c(NC(=S)NC(=O)c2ccccc2)sc2c1CCCC2	none
CCn1cnc2c1c(=O)n(CC(=O)OC(C)C(N)=O)c(=O)n2Cc1ccccc1 (stereo unspecified)	none (no result: BaF3 tox, APP transl inh, Ba/F3 V617F tox)
Cc1nc(N)nc(N)c1/C=C/C(C)(C)c1ccc(Cl)cc1	IEC-6 tox-1 86, BaF3 tox 103, KLF5 inhibitor 83, APP transl inh 70, Ba/F3 V617F tox 98 | KLF5 confirm 84 | IEC-6 tox-2 76 | IEC-6 cytotox cf 77
O=C(Nc1cccc(Cl)c1)NC1CC2CCC(C1)N2Cc1cccs1 (stereo unspecified)	none
CC(=O)NC(c1ccc2ccccc2c1)c1ccc2cccnc2c1O (stereo unspecified)	IEC-6 tox-1 98.7, KLF5 inhibitor 77.2 (no result: BaF3 tox, APP transl inh, Ba/F3 V617F tox) | KLF5 confirm 86.9 | IEC-6 tox-2 79.3 | IEC-6 cytotox cf 82.2
Cc1ccc2nc(-c3ccccc3O)c(Nc3ccc4c(c3)OCCO4)n2c1	none
CCCC(=O)NC(c1ccccc1Cl)c1ccc2cccnc2c1O (stereo unspecified)	IEC-6 tox-1 98, KLF5 inhibitor 91 (no result: BaF3 tox, APP transl inh, Ba/F3 V617F tox) | KLF5 confirm 91 | IEC-6 tox-2 78 | IEC-6 cytotox cf 76
CC1(C)Cc2c(c(-c3ccccc3Cl)[nH]c(=O)c2C#N)CO1	none
COc1cccc(/C=N/NC(=O)c2c(C)nc3ccc(Cl)cn23)c1O	IEC-6 tox-1 83, KLF5 inhibitor 93 (no result: BaF3 tox, APP transl inh, Ba/F3 V617F tox) | KLF5 confirm 88 | IEC-6 tox-2 63 | IEC-6 cytotox cf 47
Cc1sc2nc(-c3ccccn3)[nH]c(=O)c2c1-c1ccccc1	IEC-6 tox-1 28.4 | IEC-6 cytotox cf 33.2
COc1ccc(C(=O)N/C(=C\c2ccco2)C(=O)OCc2ccco2)cc1	none (no result: APP transl inh)
O=C(c1ccc2c(c1)OCO2)N1CCC(Cc2ccccc2)CC1	none (no result: APP transl inh)
Cc1cc(/C=N/Nc2nc(N)ncc2[N+](=O)[O-])c(C)n1-c1ccccc1F	KLF5 inhibitor 78 (no result: APP transl inh) | KLF5 confirm 94 | IEC-6 tox-2 inactive
CCOc1ccc(N(CC(=O)N/N=C(\C)c2cccc(NC(C)=O)c2)S(=O)(=O)c2ccccc2)cc1	none (no result: BaF3 tox, APP transl inh, Ba/F3 V617F tox)
Cn1cc(Br)c(C(=O)NNC(=O)Nc2ccccc2C(F)(F)F)n1	none
CCCCC/C=N/NC(=O)c1[nH]c2ccc([N+](=O)[O-])cc2c1C	none (no result: APP transl inh)
CCCCCCOc1ccc(N2C(=O)CC(N3CCN(CCN=CC4C(=O)CC(C)(C)CC4=O)CC3)C2=O)cc1 (stereo unspecified)	none
COC(=O)Nc1nc(-c2ccccc2)c(C(=O)c2ccc(Cl)cc2)s1	IEC-6 tox-1 55.7, KLF5 inhibitor 62.1 | KLF5 confirm 84.5 | IEC-6 tox-2 67.1 | IEC-6 cytotox cf 58.1
CC(=O)NC(c1ccccc1)c1cc(Cl)c2cccnc2c1O (stereo unspecified)	IEC-6 tox-1 83, KLF5 inhibitor 89 (no result: BaF3 tox, APP transl inh, Ba/F3 V617F tox) | KLF5 confirm 74 | IEC-6 tox-2 87 | IEC-6 cytotox cf 73
CSc1nc(N(C)NC(=O)c2ccccc2)c2ccccc2n1	IEC-6 tox-1 78.1, BaF3 tox 69.0, KLF5 inhibitor 75.9, APP transl inh 95.8, Ba/F3 V617F tox 69.5 | KLF5 confirm 75.2 | IEC-6 tox-2 64.9 | IEC-6 cytotox cf 55.3
CCOc1ccccc1/C=N/Nc1ccc(Cl)nn1	none (no result: BaF3 tox, APP transl inh, Ba/F3 V617F tox)
Cc1ccc(C(=O)N/N=C/c2cc(Br)ccc2O)cn1	IEC-6 tox-1 83.6, KLF5 inhibitor 82.9 (no result: BaF3 tox, APP transl inh, Ba/F3 V617F tox) | KLF5 confirm 86.7 | IEC-6 tox-2 inactive | IEC-6 cytotox cf inactive
CCN(CC)c1ccc(-c2nn3c(-c4n[nH]c5c4CCC5)nnc3s2)cc1	IEC-6 tox-1 85.4, BaF3 tox 77.5, KLF5 inhibitor 72.6, APP transl inh 96.0, Ba/F3 V617F tox 74.5 | KLF5 confirm 76.5 | IEC-6 tox-2 62.0 | IEC-6 cytotox cf 50.3

Bioassay records (PubChem BioAssay)
